From PubChem BioAssay (Tox21)
“And” between values parts separate entries of the source, which are not always exact repeats. Identical values can stand only once. Records with an inconclusive call do not appear. The source holds several records for some structures; these can differ, active in one and inactive in another. The source made the active and inactive calls. Calls follow the shape of the full dose curve.

Assay: qHTS assay to identify small molecule agonists of the AP-1 signaling pathway - cell viability counter screen (AID 1159525); also: nearly all actives have a fitted effect of over 55% in size
Conditions: ME-180 (cervical carcinoma) AP-1-bla cells viability, ATP luminescence, 5 h; series mostly up to 76.8 µM; viability change, negative = cytotoxic: at the top concentration
Source text: National Center for Advancing Translational Sciences [NCATS]
NIH Chemical Genomics Center [NCGC]
U.S. Environmental Protection Agency [EPA]
National Institutes of Environmental Health Sciences [NIEHS]
National Toxicology Program [NTP]
U.S. Food and Drug Administration [FDA]
Activator protein-1 (AP-1), a transcription factor, plays an important role in tumor genesis by regulating genes involved in cell proliferation, differentiation, apoptosis, and angiogenesis. AP-1 activity is induced by a complex network of signaling pathways that involves extracellular signals, such as growth factors. The AP-1 protein complex formed from c-Fos and c-Jun binding to the AP-1 response element results in transcriptional activation of genes containing such elements within their promoter.
Low molecular weight molecules have been discovered and developed to modulate various components of these signaling pathways, for example, MAP kinase inhibitors. However, many points of pathway modulation remain untested due to the lack of chemical probes making this signaling locus of general interest.
Using a beta-lactamase reporter-gene under control of the AP-1 response element, a cell-based assay [CellSensor(TM) AP-1-bla ME-180 developed by Invitrogen Corp.] was used to measure EGF-induced signaling. The Tox21 10K library compounds were measured for their ability to positively modulate the action of EC50 EGF on reporter gene activity. Compounds were screened in a 15-pt titration series in 1536-well format. The cytotoxicity of the Tox21 compound library against this cell line was tested in parallel by measuring the intra cellular ATP content in the same wells.
Tox21 Assay Protocol Summary:
2500 cells/5uL in Opti-MEM medium containing 0.5% dialyzed FBS, 0.1 mM NEAA, 1 mM sodium pyruvate and 10 mM HEPES was dispensed into 1536-well black wall/clear bottom plates using a Multidrop dispenser and cells were cultured at 37 degrees Celsius overnight. Next day 23 nL of compounds dissolved in DMSO, positive controls or DMSO were delivered to each well using a pin tool. The plates were incubated at 37 degrees Celsius for 5 hours. 1 uL of LiveBLAzerTM B/G FRET substrate (Solution A+B+C+D) was added to each well using a Flying Reagent Dispenser. After incubated at room temperature for 2.5 hours the plates were measured on an EnVision plate reader at Excitation 405nm, Emission1=460nm and Emission 2=530nm. The %Activity was determined from the ratio of 460nm/530nm.
After the plates were read for Beta-Lactamase assay on Envision; 3 ul Cell Titer Glo (Promega) was added to measure the cytotoxicity and the plates were then incubated at RT in dark for 30 min. The luminescence was read on ViewLux (Perkin Elmer, Shelton, CT) using 6 sec exposure. ViewLux data was expressed as relative luminescence units.
For primary data analysis, raw plate reads for each titration point were first normalized relative to […] EGF control (100%) and DMSO only wells (basal, 0%).
For primary data analysis for viability assay, raw plate reads for each titration point were first normalized Tetra n-octyl ammonium bromide control (-100%) and DMSO (control, 100%).
Potency is read from the fitted curve at half-maximal effect.

Compound	Potency	viability change, negative = cytotoxic
Cc1cccc(O)c1C	inactive	–
O=Nc1ccc(Nc2ccccc2)cc1	–	23.9% (inactive)
O=c1n(CC2CO2)c(=O)n(CC2CO2)c(=O)n1CC1CO1 (stereo not given)	inactive	–
CCCCOCCOC(=O)c1ccccc1C(=O)OCCOCCCC	inactive	–
CC(=O)OCC1=C(C(=O)O)N2C(=O)[C@@H](NC(=O)Cc3cccs3)[C@H]2SC1	–	-1.18% [at 35.3 µM] (inactive)
COC(=O)/C=C/c1ccccc1	inactive	–
C1COC(NC(C2CC2)C2CC2)=N1	–	-1.75% [at 35.3 µM] (inactive)
O=C1NCC2(CCN(CCc3ccccc3)CC2)O1	–	2.47% [at 35.3 µM] (inactive)
CCCCC(CC)COC(=O)CC(C(=O)OCC(CC)CCCC)S(=O)(=O)O (stereo not given)	42 µM (active) and 49 µM (active)	–
O=C(O)c1cc(Cl)cc(Cl)c1	–	-6.64% (inactive)
CCN(CC)C(=O)Nc1ccc(OCC(O)CNC(C)(C)C)c(C(C)=O)c1 (stereo not given)	–	5.97% [at 35.3 µM] (inactive)
CC(C)CCCCCCc1ccc(O)cc1	25 µM (active) and 49 µM (active)	–
CC(=O)O[C@]1(C(C)=O)CC[C@H]2[C@@H]3C[C@H](C)C4=CC(=O)CC[C@]4(C)[C@H]3CC[C@@]21C	inactive	–
CCn1c2ccccc2c2cc(N)ccc21	inactive	–
Cc1cc(C2(c3cc(C)c(O)cc3C)OS(=O)(=O)c3ccccc32)c(C)cc1O	inactive	–
Cc1cccc([N+](=O)[O-])c1C(=O)O	–	3.95% (inactive)
NC(N)=Nc1nc(CSCC/C(N)=N/S(N)(=O)=O)cs1	inactive	–
Nc1cc(Cl)c(-c2cc(Cl)c(N)cc2Cl)cc1Cl	38.9 µM (active) and 54.9 µM (active)	–
CC(C)(C)NCC(O)c1cc(O)cc(O)c1 (stereo not given)	–	1.3% [at 35.3 µM] (inactive)
NC12CC3CC(CC(C3)C1)C2	–	7.95% [at 35.3 µM] (inactive)

Compound	Potency	viability change, negative = cytotoxic
CC1COc2c(N3CCN(C)CC3)c(F)cc3c(=O)c(C(=O)O)cn1c23 (stereo not given)	–	14.5% [at 35.3 µM] (inactive)
CCC(=O)/C=C/C1C(C)=CCCC1(C)C (stereo not given)	inactive	–
CC(C)(c1ccccc1)c1ccc(Nc2ccc(C(C)(C)c3ccccc3)cc2)cc1	inactive	–
CC(=O)C1=C(C)[C@@H]2C[C@@]3(C1)[C@H](C)CC[C@H]3C2(C)C	inactive	–
COc1ccc(CCN2CCC(Nc3nc4ccccc4n3Cc3ccc(F)cc3)CC2)cc1	35.4 µM (active) and inactive	–
CCN(CC)c1ccc2c(C)cc(=O)oc2c1	inactive	–
O=C(Nc1ccccc1SSc1ccccc1NC(=O)c1ccccc1)c1ccccc1	inactive	–
CCC(C)(C)C(=O)O[C@H]1C[C@@H](C)C=C2C=C[C@H](C)[C@H](CC[C@@H]3C[C@@H](O)CC(=O)O3)[C@H]21	–	0.4% (inactive)
COc1ccc(COC(C)=O)cc1	inactive	–
CCOc1ccc2c(c1)C(C)=CC(C)(C)N2	inactive	–
CCC[C@H](N[C@@H](C)C(=O)N1[C@H](C(=O)O)C[C@@H]2CCCC[C@@H]21)C(=O)OCC	inactive	–
Cc1cc(Cc2cc(C)cc(C(C)(C)C)c2O)c(O)c(C(C)(C)C)c1	11 µM (active) and 13.8 µM (active)	–
CC(C)(C)NCC(O)COc1ccccc1OCC1CCCO1 (stereo not given)	–	1.41% [at 35.3 µM] (inactive)
Cc1cc(C(C)(C)C)c(O)c(C(C)(C)C)c1	inactive	–
COC(c1ccccc1)(c1ccccc1)[C@H](Oc1nc(C)cc(C)n1)C(=O)O	–	-26.4% [at 35.3 µM] (inactive)
CC(C(O)c1ccc(O)cc1)N1CCC(Cc2ccccc2)CC1 (stereo not given)	–	9.33% [at 35.3 µM] (inactive)
Cc1occc(=O)c1OC(=O)C(C)C	–	-14.6% (inactive)
O=C(O)CP(=O)(O)O	–	-18.5% [at 35.3 µM] (inactive)
C=C(C)C(=O)O	inactive	–
CC(=O)OCCOCCOCCOC(C)=O	inactive	–
